# Measurements as given in ChEMBL document CHEMBL1201862, “PubChem BioAssay data set” (2004).
# These assays gave more results; the selection is not random. The source made the active and inactive calls. The rule behind the calls is not given here.
# Target: Luciferin 4-monooxygenase (Photinus pyralis) (UniProt P08659)
# Sequence (P08659 whole entry): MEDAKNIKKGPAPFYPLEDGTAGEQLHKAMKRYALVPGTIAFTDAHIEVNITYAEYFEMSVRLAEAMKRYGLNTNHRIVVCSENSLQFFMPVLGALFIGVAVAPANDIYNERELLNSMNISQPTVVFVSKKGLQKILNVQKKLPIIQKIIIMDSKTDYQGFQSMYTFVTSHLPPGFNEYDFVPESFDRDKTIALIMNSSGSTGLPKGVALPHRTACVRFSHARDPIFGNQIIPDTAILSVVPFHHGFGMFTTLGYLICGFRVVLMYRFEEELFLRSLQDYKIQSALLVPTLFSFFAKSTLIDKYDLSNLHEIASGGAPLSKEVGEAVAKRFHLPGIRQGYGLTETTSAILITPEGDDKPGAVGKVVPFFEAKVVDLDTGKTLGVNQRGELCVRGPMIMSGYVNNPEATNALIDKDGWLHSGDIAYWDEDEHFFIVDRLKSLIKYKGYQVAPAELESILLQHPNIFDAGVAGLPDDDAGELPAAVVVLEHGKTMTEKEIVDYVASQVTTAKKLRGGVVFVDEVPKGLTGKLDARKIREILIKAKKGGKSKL
smiles,measurement,value
CC(O)[C@@H]1NC(=O)[C@H](CCCCN)NC(=O)[C@@H](Cc2c[nH]c3ccccc23)NC(=O)[C@H](Cc2ccccc2)NC(=O)[C@@H](NC(=O)[C@H](N)Cc2ccccc2)CSSC[C@@H](C(=O)N[C@H](CO)[C@@H](C)O)NC1=O (stereo partly specified),Potency,inactive
